Compound activity (PubChem BioAssay)
B2AR arrestin = beta2AR (human) beta-arrestin recruitment activity; Potency, µM (series often up to 46.1 µM), for the others: at the top dose activation, hits mostly activators; beta-arrestin recruitment to beta2AR, cell-based reporter; P07550; hit rate 0.02% among 330,000;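 further: potency means the concentration at half of the fitted maximal effect; 0% = DMSO controls and full agonism = EC100 isoproterenol or metaproterenol; nearly all actives have a fitted effect of over 65% in size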
Target sequence (P07550 whole entry, looked up): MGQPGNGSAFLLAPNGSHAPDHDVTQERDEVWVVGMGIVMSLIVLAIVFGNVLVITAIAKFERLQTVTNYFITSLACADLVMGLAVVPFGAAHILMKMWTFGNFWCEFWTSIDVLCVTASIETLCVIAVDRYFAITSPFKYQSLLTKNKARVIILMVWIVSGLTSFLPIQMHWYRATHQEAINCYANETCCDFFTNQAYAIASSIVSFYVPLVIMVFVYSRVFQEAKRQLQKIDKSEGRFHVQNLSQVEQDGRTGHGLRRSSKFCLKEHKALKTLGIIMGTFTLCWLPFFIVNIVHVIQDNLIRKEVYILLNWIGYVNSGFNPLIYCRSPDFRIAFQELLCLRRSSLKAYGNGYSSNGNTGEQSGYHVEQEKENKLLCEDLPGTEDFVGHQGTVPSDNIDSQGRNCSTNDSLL
D2 antagonist = D2 dopamine receptor (human) antagonism; P14416; HEK293 TREx D2 cells, calcium flux, dopamine EC80; inhibition, % at 10 µM; hit rate 2% among 340,000; AID 485344; in the data active means inhibition above about 30%; inactive means below that, where a call was filed; further: 0% is about no effect
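Read-out: kinetic calcium fluorescence (1 cycle/s) in inducible HEK293 T-REx D2 cells after an EC80 dopamine addition that followed 180 s compound preincubation. Loss of the dopamine response indicates antagonism.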
D2 PAM-1 = D2 dopamine receptor (human) potentiation | P14416 | HEK293 T-REx D2, calcium flux, EC20 dopamine potentiation | potentiation, % at 10 µM | hit rate 0.34% among 340,000;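 active means potentiation over 3 SD above the plate norm, cut at about 30% in these data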; further: 0% is about no effect
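Using a no-wash calcium dye in inducible, force-coupled HEK293 Trex cells expressing D2, we tracked fluorescence each second for 180 s after compound, then for 180 s after EC20 dopamine to detect augmented signalling.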
D2 PAM-2 = potentiates the human D2 dopamine receptor allosterically. hit rate 0.23% among 360,000. P14416. AID 624464. DiscoveRx D2 beta-arrestin cells, luminescence, 90 min; 100% = 57 uM dopamine signal. potentiation, % (test concentration not listed); in the data active means potentiation above about 50%; inconclusive means mostly about 30% to 49%
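D2 cells co-treated with compound plus 50 nM dopamine (EC20) for 90 min at 37 deg C to detect potentiation. Beta-arrestin recruitment was read as enzyme-fragment luminescence after 1 h at ambient temperature. Full response was set by 57 uM dopamine.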
D2 ag-1 = agonists of human D2 dopamine receptor; P14416; HEK293 T-REx D2 cells, calcium flux agonist mode; activation, % at 2 µM; hit rate 0.53% among 340,000; AID 485358;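 active means activation over 3 SD above normal in the single-dose calcium agonist read, cut at about 30% in these data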; further: 0% is about no effect
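Tetracycline-induced HEK293 T-REx cells with force-coupled D2 receptor, plated overnight at 30 C, loaded with no-wash calcium dye. After a 10 s baseline, compound was pin-added and calcium flux read kinetically for 180 s; calcium rises flagged agonists.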
D2 ag-2 = agonists of human D2 dopamine receptor (beta-arrestin); P14416; DiscoveRx PathHunter D2 beta-arrestin, luminescence, 90 min; 100% = 57 uM dopamine signal; activation, % (concentration not given with the values); hit rate 0.084% among 360,000; in the data active means activation above about 40%; inconclusive means between about 15% and that limit
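DiscoveRx PathHunter D2 beta-arrestin cells (2,100/well) attached overnight, then compound-stimulated 90 min at 37 C in HBSS/10 mM HEPES/0.1% Tween-20 buffer; beta-galactosidase complementation read by luminescence after 1 h at ambient temperature. Dopamine 57 uM final (EC100) as control.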
D3 arrestin ag = confirmation of human D3 dopamine receptor agonists, beta-arrestin. Potency, µM (doses to about 76.9 µM), inactives show at the highest dose activation, most hits filed as activators. hit rate 4% among 2,300. AID 720506. shares compounds with D2 ag-1. DiscoveRx D3 beta-arrestin cells, luminescence, 90 min;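 further: potency means the concentration at half of the fitted maximal effect; 100% = dopamine control response; nearly all actives have a fitted effect of over 70% in size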
D2 ag-3 = counter-screen for D3 agonists: human D2 dopamine receptor agonism | shares compounds with D2 ag-1 | DiscoveRx PathHunter D2 beta-arrestin, luminescence, 90 min; response scale: percent relative to full dopamine signal | Potency, µM (titrated, usually from 76.9 µM), for the others: at the top dose activation, actives largely listed as activators | hit rate 5.9% among 2,300; further: potency means the concentration at half of the fitted maximal effect; % of control where 0% means no effect; nearly all actives have a fitted effect of over 70% in size
The depositor's hits bear a star; ? = inconclusive; nt = no result shown. Rows were chosen to be rich in hits. Some 2.4% of all compounds tested hit in one or more screens of this group. Unless noted, the call rests on the fitted dose curve; in most records, active means well fitted activation curve with a large enough effect; inconclusive means small, poorly fitted or top-dose-only effect; inactive means flat fitted curve, though single readings scatter.

SMILES | B2AR arrestin | D2 antagonist | D2 PAM-1 | D2 PAM-2 | D2 ag-1 | D2 ag-2 | D3 arrestin ag | D2 ag-3
O=C(Cc1c(F)cccc1Cl)NCCCn1ccnc1 | 0% | 5 | 20 | 16 | -1 | -1 | nt | nt
CCCCN(CC)CCCNC(=S)Nc1ccc2nc(N3CCN(CC)CC3)cc(C)c2c1 | 4% | 41* | -28 | -10 | 60* | 4 | ? | 15%
CC[n+]1c(-c2ccccc2)csc1Nc1c(C)n(C)n(-c2ccccc2)c1=O | -1% | -6 | -21 | -2 | 50* | 1 | -8% | 2%
COc1cc(C(CCN2CCN(c3ccccc3)CC2)c2c(OC)cc(OC)c3c(C)cc(=O)oc23)cc(OC)c1OC (centres undefined) | -1% | 12 | -15 | -27 | 25 | 0 | -22% | -5%
Cc1sc(NC(=O)c2ccco2)c(CN2CCN(c3ccccc3)CC2)c1C | 0% | 17 | -18 | -31 | 41* | 0 | 1% | 5%
CCCCC(CC)COC1(c2ccccc2)OC(=O)c2ccccc21 (centres undefined) | 0% | -8 | 22 | -12 | 1 | -5 | nt | nt
O=C(CC1SC(=O)N(c2ccccc2)C1=O)Nc1ccc(Br)cc1 (centres undefined) | 4% | -3 | -3 | -16 | 0 | -7 | nt | nt
Cc1ccc(NC(=O)CC2SCCNC2=O)cc1Cl (centres undefined) | 0% | 10 | 0 | -6 | 0 | -3 | nt | nt
COc1ccc(OC)c(CNc2ccc([N+](=O)[O-])cc2C)c1 | 0% | 8 | -26 | -1 | 57* | -1 | -12% | 3%
N=c1c(C(=O)NCC2CCCO2)cc2c(=O)n3ccccc3nc2n1Cc1ccccc1 (centres undefined) | 0% | 14 | -6 | -34 | 2 | -9 | nt | nt
CCOc1ccc(S(=O)(=O)N(CC(=O)N/N=C/c2cccs2)c2ccc(C)cc2)cc1 | -1% | -12 | -8 | -9 | 0 | 0 | nt | nt
CCOc1ccccc1NC(=O)c1cccc(NC2=NC3CS(=O)(=O)CC3S2)c1 (centres undefined) | 1% | 0 | 3 | 0 | 0 | -4 | nt | nt
COc1ccc(NC(=O)CCN2CCN(c3ccccc3F)CC2)c(OC)c1 | 0% | 86* | -28 | 13 | 90* | 49* | ? | ?
Cc1ccc(OCC(O)CN2CCN(CC(O)COc3ccc(C)cc3)CC2)cc1 (centres undefined) | 0% | 9 | 6 | -26 | 1 | -1 | nt | nt
CC(C)(C)C1COc2ccccc2N1C(=O)c1ccccc1Cl (centres undefined) | 0% | -4 | 11 | -1 | 2 | -12 | nt | nt
O=C(CSc1ncnc2scc(-c3ccc(F)cc3)c12)c1ccc2c(c1)OCCO2 | 0% | 6 | 1 | -20 | 50* | 1 | 8% | 2%
CCN(C(=O)CSc1ncccn1)c1c(N)n(Cc2ccccc2)c(=O)[nH]c1=O | 0% | 7 | -3 | -3 | 0 | -3 | -7% | -4%
Nc1ccc(C(=O)N/N=C/c2cccc(Oc3ccccc3)c2)cc1 | 0% | 31* | 5 | -8 | -1 | -1 | 0% | 1%
CC(C)[C@H]1COCCS(=O)(=O)N1Cc1ccccc1-c1ccc(C(C)(C)C)cc1 | -1% | nt | nt | nt | nt | -1 | nt | nt
O=[N+]([O-])c1cc(S(=O)(=O)Nc2cccc(C(F)(F)F)c2)ccc1-n1nnc2ccccc21 | 0% | -9 | 0 | -11 | -2 | 0 | nt | nt
O=C(c1ccccc1)N1CCN(CC(O)COc2cccc3ccccc23)CC1 (centres undefined) | 0% | 6 | -1 | -26 | 2 | 3 | nt | nt
COc1ccccc1NC(=O)N1CCN(c2ccccn2)CC1 | 0% | -30 | -10 | 4 | 37* | -4 | 5% | 0%
COc1cc(C)c(Br)cc1S(=O)(=O)NCCCN1CCOCC1 | -1% | 19 | 6 | -10 | 0 | -3 | nt | nt
CCN1CCN(c2ccc(S(=O)(=O)N3CCOCC3)cc2NC(=O)c2ccc(C)cc2C)CC1 | 0% | 9 | 6 | 1 | 0 | 4 | -2% | -3%
COc1cccc(C2C(C(=O)Nc3ccc(Cl)cc3)=C(C)Nc3nc4ccccc4n32)c1 (centres undefined) | nt | nt | -10 | nt | 1 | nt | nt | nt
COc1ccc(C(=O)OC2CCCCC2CN(C)C)cc1 (centres undefined) | 0% | 0 | -7 | -4 | 2 | -7 | nt | nt
Cc1cc(C)cc(NC(=O)N2CCC(NC(=O)c3ccco3)CC2)c1 | 0% | -3 | 3 | -10 | 1 | -1 | nt | nt
